# The campaign covered roughly 59,000 compounds. About 6,200 (11%) were called active. Another 9% or so got no clear call; they are omitted. Cut-off read from the data, not from the text of the source: active = max dye-equivalent concentration above about 10 nM; inconclusive = mostly about 1.1 nM to 9.6 nM; inactive = weaker than that. Shown is part of a subset that was picked to be rich in actives.
# Test: qHTS Assay for Spectroscopic Profiling in 4-MU Spectral Region
# Details: compound autofluorescence, 340/450 nm, 4-MU equivalents; active compounds read high
# How it was run: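 Intrinsic fluorescence at 340/450 nm (ex/em) was read after 15 min at room temperature in pH 8.0, 100 mM Tris. Each compound concentration expressed as 4-MU-equivalent concentration from a six-point 4-MU standard series on each plate.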
row,SMILES,max dye-equivalent concentration
1,C/C(O)=C\c1nc(=O)c2c(C)cc(C)nc2n1-c1ccccc1,43 nM (active)
2,CN(C)CCCNc1c2c(c(C#N)c3nc4ccccc4n13)CCC2,98 nM (active)
3,COc1cccc(NC(=O)C2CCCN2C(=O)OCc2ccccc2)c1 (configuration not stated),inactive
4,Cc1oc2nc(SCC(=O)NCc3cccnc3)nc(N)c2c1C,inactive
5,CCN(CC(=O)NCc1cccs1)c1nnnn1-c1ccccc1,inactive
6,O=C(CSc1n[nH]c(-c2cccnc2)n1)Nc1ccnc2ccccc12,inactive
7,CC(=O)Nc1cccc2c1[n+]([O-])c(C)c(C)[n+]2[O-],inactive
8,COc1ccc2oc(=O)c(C(=O)N3CCN(c4ccccc4F)CC3)cc2c1,39 nM (active)
9,Cc1nn(-c2ccccc2)c2c1C(=O)NC(=O)C(C)(C)C2,inactive
10,O=C(COc1ccccc1)N1CCc2ccccc2C1,inactive
11,O=C(O)CN(Cc1ccco1)S(=O)(=O)c1ccc(F)cc1,inactive
12,Cc1nc2ccccc2c(=O)n1CCCn1ccnc1,inactive
13,Clc1ccccc1-c1cc(NCCN2CCOCC2)ncn1,inactive
14,CCCCCN(C(=O)NC(=O)Nc1ccccc1C)S(C)(=O)=O,inactive
15,COC(=O)C1=C(N)Oc2cc(C)oc(=O)c2C1c1cccnc1 (configuration not stated),inactive
16,NC1(C(=O)OCc2ccccc2)CCCC1,inactive
17,C=CCOc1ccc(C2/C(=C(\O)c3c(C)[nH]c(C(=O)OC)c3C)C(=O)C(=O)N2CCN(C)C)cc1 (configuration not stated),inactive
18,Cc1nc2c(c(=O)n1Cc1ccco1)c1nc3ccccc3nc1n2Cc1ccccc1,93 nM (active)
19,CCCCOC(=O)NCN1C(=O)C2C3C=CC(C3)C2C1=O (configuration not stated),inactive
20,COC(=O)CCSc1nccn1Cc1ccccc1,inactive
21,CCOC(=O)c1ccc(N2C(=O)CC(N3CC(C)OC(C)C3)C2=O)cc1 (configuration not stated),inactive
22,O=C(CCC(=O)N1CCN(S(=O)(=O)c2ccccc2)CC1)NC1CCCc2ccccc21 (configuration not stated),inactive
23,O=C(Nc1nncs1)c1ccccc1NS(=O)(=O)c1cccs1,530 nM (active)
24,CCn1c(Cc2ccccc2)nnc1SCc1nc2ccccc2c(=O)[nH]1,inactive
25,Cc1cccc(NC(=O)C2CCCN2S(=O)(=O)c2ccc(F)cc2)c1C (configuration not stated),inactive
26,CC(=O)c1ccc(-n2nnnc2SCC(=O)N2CCN(C(=O)c3ccco3)CC2)cc1,inactive

row,SMILES,max dye-equivalent concentration
1,Cc1cc2nc(-c3ccc(NC(=O)c4cccnc4)cc3)oc2cc1C,15 nM (active)
2,CCOC(=O)c1c(C)[nH]c(C)c1C(=O)CSc1nc(N)cc(N)n1,inactive
3,COc1ccccc1-c1nc(NCc2cccs2)c2ccccc2n1,inactive
4,O=S(=O)(c1cccs1)N1CCc2ccccc2C1,inactive
5,Cc1cc(Cl)c(S(=O)(=O)NCCC(=O)O)cc1OCC(N)=O,inactive
6,CN(Cc1ccccc1)c1nc2c(c(=O)[nH]c(=O)n2C)n1CCSc1nc2ccccc2[nH]1,inactive
7,COc1ccccc1Nc1ncc(C(C)=O)c(C)n1,inactive
8,O=C(c1cc(-c2cccs2)on1)N1CCCCC1,inactive
9,O=c1[nH]c(CSc2ncc(-c3ccc(F)cc3)n2Cc2ccco2)nc2ccccc12,inactive
10,COc1ccc(S(=O)(=O)N2CCN(c3ncnc4c(-c5ccccc5)nsc34)CC2)cc1,88 nM (active)
11,COC(=O)c1ccc(NC(=O)C(C)N2C(=O)c3ccccc3C2=O)cc1 (configuration not stated),inactive
12,COc1cccc(Cn2c(=O)c(-c3cc(F)cc(F)c3)nc3cnc(OC)nc32)c1,inactive
13,O=C(Nc1ccc(-c2nnc(-c3ccccc3)o2)cc1)C1CCCO1 (configuration not stated),inactive
14,COc1ccc2c(c1)CCc1c(C(=O)Nc3c(C)n(C)n(-c4ccccc4)c3=O)noc1-2,inactive
15,COc1ccc(-c2n[nH]c(C)c2-c2ccc(OC)c(OC)c2)c(O)c1,inactive
16,CSc1ccc(-c2c(C#N)c(N)nc3c2c(C)nn3-c2ccccc2)cc1,360 nM (active)
17,Cc1nc2cnc(N3CCN(C)CC3)nc2n(CCC#N)c1=O,inactive
18,CCOC(=O)c1cc(NC(=O)c2cccnc2)cc(C(=O)OCC)c1,inactive
19,COc1ccc(OC)c(NC(=O)CCN2CCC(C)CC2)c1,inactive
20,CC1CCc2c(sc3c2C2=NS(=O)(=O)CCN2C=N3)C1 (configuration not stated),26 nM (active)
21,O=C(NCCN1CCOCC1)c1c(F)c(F)c(F)c(F)c1F,inactive
22,COCCCNC(=O)C1CC(=O)N(c2ccc(C)cc2)C1 (configuration not stated),inactive
23,CCC1=C/C(=C\c2ccc3c(c2)OCO3)C(=O)S1,inactive
24,C[C@H](NC(=O)OC(C)(C)C)c1nnc(SCC(=O)Nc2ccc(Br)cc2)o1,inactive
25,COc1ccc(-n2c(C)cc(C(=O)CSc3nnc(-c4cccs4)o3)c2C)cc1,inactive
26,CC(=O)Nc1cccc(-c2cnc3ccccc3n2)c1,inactive

# — PubChem BioAssay AID589 (National Center for Advancing Translational Sciences (NCATS), 2007)
